Test results published in PubChem BioAssay (EPA / NIEHS).
Values joined by “and” are separate entries in the source; they are usually repeats but may differ in a detail not shown here. Equal entries are not always repeated. Records with an inconclusive call do not appear. A structure can be active in one record and inactive in another. Active and inactive are the calls of the source. Rule for the calls, unless noted: active = hit-call score of the fitted dose curve at least 0.9, where 1 is the maximum; inactive = score below 0.9.

Tests used:
[1] = ATG_ERE_CIS: Attagene CIS-FACTORIAL HepG2 Assay for Estrogen Response Element (ERE) (AID 2282940); details: HepG2 ERE cis-reporter, Attagene RNA transcript; actives raise or lower the signal
Method in brief: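 HepG2 cells transiently transfected with multiplexed cis-element reporter units, measuring endogenous transcription factor activity; ERE reporter mRNA quantified after 24 h exposure by RT-PCR, fluorescent labelling, HpaI digestion and capillary electrophoresis. Bidirectional change versus DMSO.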

[2] = molecular target: human Retinoid X Receptor beta (RXRb), RXRB (gene 6257) (UniProt P28702); test: ATG_RXRb_TRANS: Attagene TRANS-FACTORIAL HepG2 Assay for human Retinoid X Receptor beta (RXRb) (AID 2283013; active = hit-call score of the fitted dose curve at least 0.9, where 1 is the maximum)
Method in brief: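 Chimeric receptor-Gal4 activity was assessed in transiently transfected human HepG2 cells after 24 h exposure. Transcripts from GAL4-UAS reporters were quantified by fluorescent RT-PCR and capillary electrophoresis, with DMSO as negative control and baseline.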

[3] = molecular target: Retinoic acid receptor RXR-alpha (Homo sapiens) (UniProt P19793); test: OT_NURR1_NURR1RXRa_0480: Odyssey Thera (OT) 8-hour HEK293T Protein Complementation Assay for Nurr1/retinoid X receptor (RXR) (AID 2283385; active = hit-call score of the fitted dose curve at least 0.9, where 1 is the maximum)
Method in brief: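 Interaction of bait and prey reconstitutes a functional reporter, whose fluorescence was measured in HEK293T cells dosed with compound for 8 hours. Signal gain relative to DMSO defined the single endpoint.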

[4] = molecular target: Retinoic acid receptor RXR-alpha (Homo sapiens) (UniProt P19793); test: OT_NURR1_NURR1RXRa_1440: Odyssey Thera (OT) 24-hour HEK293T Protein Complementation Assay for Nurr1/retinoid X receptor (RXR) (AID 2283386; active = hit-call score of the fitted dose curve at least 0.9, where 1 is the maximum)
Method in brief: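 Steps: fragment-tagged Nurr1 and RXRα expressed in HEK293T; compounds added; after 24 h, complemented reporter quantified by fluorescence intensity; signal increase over DMSO fitted as the single endpoint.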

[5] = molecular target: Peroxisome proliferator-activated receptor gamma (Homo sapiens) (UniProt P37231); test: OT_PPARg_PPARgSRC1_0480: Odyssey Thera (OT) 8-hour Protein-Complementation Assay for Peroxisome Proliferator-activated Receptor Gamma / SRC-1 Co-activator (AID 2283387; active = hit-call score of the fitted dose curve at least 0.9, where 1 is the maximum)
Method in brief: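 Read-out: 488 nm N/C fluorescence ratio from complemented Venus YFP fragments, ≥350 cells per image, gain-of-signal fitted against DMSO baseline. Fusions of PPARg/SRC-1 with IFP1/IFP2 expressed transiently in HEK293T; compounds applied 8 h.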

[6] = molecular target: Peroxisome proliferator-activated receptor gamma (Homo sapiens) (UniProt P37231); test: OT_PPARg_PPARgSRC1_1440: Odyssey Thera (OT) 24-hour Protein-Complementation Assay for Peroxisome Proliferator-activated Receptor Gamma/ SRC-1 Co-activator (AID 2283388; active = hit-call score of the fitted dose curve at least 0.9, where 1 is the maximum)
Method in brief: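 HEK293T transiently transfected with PPARg/SRC-1 split-Venus YFP fusions 48 h before dosing, then treated 24 h at 37C. Fixed cells imaged; nuclear/cytoplasmic 488 nm fluorescence ratio, gain of signal versus DMSO.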

[7] = ACEA_AR_antagonist_AUC_viability: ACEA Biosciences xCELLigence Real-Time Cell Analysis on Androgen Receptor Antagonism for Viability (AID 2283776; active = hit-call score of the fitted dose curve at least 0.9, where 1 is the maximum;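 note: 22Rv1 human prostate cancer cells growing on impedance electrode plates; area under impedance growth curve at 80 h after dosing as viability; hits lower the growth signal relative to DMSO meaning cytotoxicity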)
Method in brief: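 Real-time electrical impedance tracks 22Rv1 proliferation after continuous compound exposure (top 100 uM final, 1:4 steps, 8 concentrations). The 80 h area-under-curve serves as the cytotoxicity readout relative to DMSO.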

[8] = BSK_3C_TissueFactor: BioMAP Diversity Plus: 3C Assay for Tissue Factor Biomarker Activity (AID 2282997); details: BioMAP 3C HUVEC, tissue factor biomarker readout; actives raise or lower the signal
Method in brief: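 Tissue Factor measured by ELISA, 24 h after treatment of primary HUVEC in the BioMAP 3C setting.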

[9] = BSK_3C_uPAR: BioMAP Diversity Plus: 3C Assay for Urokinase-type plasminogen activator receptor (uPAR) Biomarker Activity (AID 2282998); details: BioMAP 3C HUVEC, uPAR biomarker ELISA; actives raise or lower the signal
Method in brief: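 Primary human umbilical vein endothelial cells, 3C system; surface uPAR measured by ELISA 24 h after dosing. Cytotoxicity via SRB total protein in parallel cultures; bidirectional fit against DMSO.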

[10] = BSK_4H_Eotaxin3: BioMAP Diversity Plus: 4H Assay for Eotaxin 3 Biomarker Activity (AID 2283000); details: primary human endothelial cells (HUVEC); actives raise or lower the signal;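 for outcome: CCL26 protein level quantified by ELISA in parallel with SRB cytotoxicity check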
Method in brief: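 Eotaxin-3 (CCL26) levels were measured by ELISA in HUVEC primary cultures 24 h post-dosing. Gain or loss of signal was fitted in both directions, with DMSO serving as baseline and negative control.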

[11] = read-out: Interleukin-1 alpha (IL1a), IL1A (gene 3552); test: BSK_BE3C_IL1a: BioMAP Diversity Plus: BE3C Assay for Interleukin-1 alpha (IL1a) Biomarker Activity (AID 2283016); details: primary human bronchial epithelial cells; actives raise or lower the signal
Method in brief: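 Signal from IL-1a ELISA, taken 24 h after chemical dosing of human bronchial epithelial cells, is compared with DMSO as baseline using bidirectional curve fitting.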

[12] = read-out: Monocyte Chemoattractant Protein-1 (MCP1), CCL2 (gene 6347); test: BSK_3C_MCP1: BioMAP Diversity Plus: 3C Assay for Monocyte Chemoattractant Protein-1 (MCP1) Biomarker Activity (AID 2283017); details: primary human endothelial cells (HUVEC); actives raise or lower the signal
Method in brief: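 Human umbilical vein endothelial cells (3C system) exposed to chemicals for 24 h; MCP-1 quantified by ELISA against the DMSO baseline with bidirectional fitting, and parallel SRB staining used to assess cytotoxicity.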

[13] = read-out: Monocyte Chemoattractant Protein-1 (MCP1), CCL2 (gene 6347); test: BSK_4H_MCP1: BioMAP Diversity Plus: 4H Assay for Monocyte Chemoattractant Protein-1 (MCP1) Biomarker Activity (AID 2283018); details: primary human endothelial cells (HUVEC); actives raise or lower the signal
Method in brief: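 Endothelial cells from umbilical vein were treated with test chemical, then after 24 h MCP-1 levels were quantified by ELISA; endpoint values came from bidirectional fitting with DMSO as baseline of activity.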

[14] = read-out: Interleukin-1 alpha (IL1a), IL1A (gene 3552); test: BSK_LPS_IL1a: BioMAP Diversity Plus: LPS Assay for Interleukin-1 alpha (IL1a) Biomarker Activity (AID 2283080); details: primary human HUVEC with PBMC; actives raise or lower the signal
Method in brief: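 Human umbilical vein endothelial cells co-cultured with PBMC and stimulated with LPS; IL-1a measured by ELISA 24 h after dosing. Bidirectional fitting against DMSO; cytotoxicity checked by SRB staining in parallel cultures.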

[15] = BSK_LPS_PGE2: BioMAP Diversity Plus: LPS Assay for Prostaglandin E2 (PGE2) Biomarker Activity (AID 2283082); details: primary human HUVEC with PBMC; actives raise or lower the signal;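 for AC50: secreted prostaglandin E2 measured by ELISA in LPS-stimulated co-culture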
Method in brief: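 Compounds were added to the LPS co-culture of endothelium and PBMC, and PGE2 was measured by ELISA after 24 h. Responses in either direction were fitted with DMSO as baseline.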

[16] = molecular target: Nuclear receptor subfamily 4 group A member 2 (Homo sapiens) (UniProt P43354); test: ATG_NURR1_TRANS: Attagene TRANS-FACTORIAL HepG2 Assay for human Nuclear Receptor Related Protein 1 (NURR1) (AID 2282985; active = hit-call score of the fitted dose curve at least 0.9, where 1 is the maximum); details: HepG2 Attagene TRANS reporter, mRNA readout
Method in brief: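 Reporter transcript induction, measured by RT-PCR with fluorescent labelling, HpaI digestion and capillary electrophoresis, after 24 hr dosing of human HepG2 cells transiently expressing an exogenous NR-Gal4 fusion with GAL4-UAS-driven reporters; DMSO as baseline.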

[17] = ACEA_AR_agonist_AUC_viability: ACEA Biosciences xCELLigence Real-Time Cell Analysis on Androgen Receptor Agonism for Viability (AID 2283775; active = hit-call score of the fitted dose curve at least 0.9, where 1 is the maximum;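 for AC50: viability read 80 hours after compound addition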)
Method in brief: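 22Rv1 cells; impedance growth kinetics; 8-pt 1:4 dilutions from 100 uM top final, ≤0.5% DMSO; n = 2; 80 h read; AUC viability, loss-of-signal vs DMSO.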

[18] = CCTE_Harrill_HTTr_Apoptosis_MCF7: CCTE's 6-hour Apoptosis Assessment for the High-Throughput Transcriptomics (HTTr) Platform, in MCF-7 cells cultured in DMEM + 10% fetal bovine serum, Harrill Lab (AID 2284011)
Method in brief: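 MCF-7 cells in DMEM + 10% FBS exposed 6 h to chemicals over an eight-point dilution series. Caspase-3/7 activation imaged by high-content CellEvent Green staining; fitted bidirectionally versus DMSO.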

[19] = CCTE_Harrill_HTTr_CellCount_MCF7: CCTE's Cell Proliferation Assessment for the High-Throughput Transcriptomics (HTTr) Platform, Harrill Lab (AID 2284012; active = hit-call score of the fitted dose curve at least 0.9, where 1 is the maximum;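 note: cells exposed to compound for six hours; intended direction is loss of nuclei count meaning fewer cells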)
Method in brief: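 Cell count served as viability reporter: loss of Hoechst-stained nuclei, counted by high content imaging, marks decreased growth or survival. Exposure was 6 h in MCF-7 cells across eight concentrations, with DMSO as baseline.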

[20] = molecular target: Estrogen-related receptor gamma (Homo sapiens) (UniProt P62508); test: ATG_ERRg_TRANS: Attagene TRANS-FACTORIAL HepG2 Assay for human Estrogen-Related Receptor gamma (ERRg) (AID 2282977; active = hit-call score of the fitted dose curve at least 0.9, where 1 is the maximum;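 note: hits increase reporter signal over DMSO so potencies reflect activators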); details: HepG2 Attagene TRANS reporter, ERRg transactivation
Method in brief: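 Induction of reporter transcripts through a chimeric NR-Gal4 protein is quantified in transfected human HepG2 liver cells after 24 h chemical exposure, using RT-PCR with capillary electrophoresis detection and DMSO as baseline.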

Chain of Peroxisome proliferator-activated receptor gamma (Homo sapiens) (P37231 whole entry, looked up, the tested form may be a part): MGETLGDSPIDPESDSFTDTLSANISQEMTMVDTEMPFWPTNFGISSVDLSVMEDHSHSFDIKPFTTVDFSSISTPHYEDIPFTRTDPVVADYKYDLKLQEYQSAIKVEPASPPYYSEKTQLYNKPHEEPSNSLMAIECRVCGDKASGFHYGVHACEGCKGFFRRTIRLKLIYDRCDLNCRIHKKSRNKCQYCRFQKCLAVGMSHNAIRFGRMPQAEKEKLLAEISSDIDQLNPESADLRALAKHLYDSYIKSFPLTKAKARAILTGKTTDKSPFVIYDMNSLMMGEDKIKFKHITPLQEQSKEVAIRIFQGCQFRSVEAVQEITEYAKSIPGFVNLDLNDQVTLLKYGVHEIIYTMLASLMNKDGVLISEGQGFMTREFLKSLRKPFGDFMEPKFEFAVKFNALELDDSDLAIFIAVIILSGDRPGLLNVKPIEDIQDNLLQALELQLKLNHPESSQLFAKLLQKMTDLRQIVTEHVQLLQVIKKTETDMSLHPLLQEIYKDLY
Chain of human Retinoid X Receptor beta (RXRb), RXRB (gene 6257) (P28702 whole entry, looked up, the tested form may be a part): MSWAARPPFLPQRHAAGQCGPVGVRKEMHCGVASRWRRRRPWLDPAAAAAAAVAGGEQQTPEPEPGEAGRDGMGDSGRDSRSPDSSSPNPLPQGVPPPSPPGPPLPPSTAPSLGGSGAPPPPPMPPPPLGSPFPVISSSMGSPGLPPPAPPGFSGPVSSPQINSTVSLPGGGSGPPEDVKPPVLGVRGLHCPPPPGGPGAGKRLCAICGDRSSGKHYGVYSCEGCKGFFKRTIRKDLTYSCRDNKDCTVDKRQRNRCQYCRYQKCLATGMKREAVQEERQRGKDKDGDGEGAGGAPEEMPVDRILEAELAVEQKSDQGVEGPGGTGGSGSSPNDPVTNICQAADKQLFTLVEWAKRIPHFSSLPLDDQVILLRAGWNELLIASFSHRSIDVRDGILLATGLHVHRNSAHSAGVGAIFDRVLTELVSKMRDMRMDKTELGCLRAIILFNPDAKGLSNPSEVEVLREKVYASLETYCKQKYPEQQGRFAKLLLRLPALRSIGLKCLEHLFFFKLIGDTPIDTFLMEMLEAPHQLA
Chain of Retinoic acid receptor RXR-alpha (Homo sapiens) (P19793 whole entry, looked up, the tested form may be a part): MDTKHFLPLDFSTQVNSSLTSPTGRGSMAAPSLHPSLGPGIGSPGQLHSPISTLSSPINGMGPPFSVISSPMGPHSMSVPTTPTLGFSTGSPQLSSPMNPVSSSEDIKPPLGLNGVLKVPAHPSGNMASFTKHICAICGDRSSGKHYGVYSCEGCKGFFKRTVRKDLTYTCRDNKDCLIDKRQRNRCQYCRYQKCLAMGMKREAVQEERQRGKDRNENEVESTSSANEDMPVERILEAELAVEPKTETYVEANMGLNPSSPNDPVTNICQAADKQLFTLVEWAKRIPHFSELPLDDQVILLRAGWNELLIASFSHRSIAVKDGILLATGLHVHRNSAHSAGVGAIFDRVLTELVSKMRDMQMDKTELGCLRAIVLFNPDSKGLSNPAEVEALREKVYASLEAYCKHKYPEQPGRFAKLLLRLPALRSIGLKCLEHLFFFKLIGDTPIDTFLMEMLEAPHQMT
Chain of Nuclear receptor subfamily 4 group A member 2 (Homo sapiens) (P43354 whole entry, looked up, the tested form may be a part): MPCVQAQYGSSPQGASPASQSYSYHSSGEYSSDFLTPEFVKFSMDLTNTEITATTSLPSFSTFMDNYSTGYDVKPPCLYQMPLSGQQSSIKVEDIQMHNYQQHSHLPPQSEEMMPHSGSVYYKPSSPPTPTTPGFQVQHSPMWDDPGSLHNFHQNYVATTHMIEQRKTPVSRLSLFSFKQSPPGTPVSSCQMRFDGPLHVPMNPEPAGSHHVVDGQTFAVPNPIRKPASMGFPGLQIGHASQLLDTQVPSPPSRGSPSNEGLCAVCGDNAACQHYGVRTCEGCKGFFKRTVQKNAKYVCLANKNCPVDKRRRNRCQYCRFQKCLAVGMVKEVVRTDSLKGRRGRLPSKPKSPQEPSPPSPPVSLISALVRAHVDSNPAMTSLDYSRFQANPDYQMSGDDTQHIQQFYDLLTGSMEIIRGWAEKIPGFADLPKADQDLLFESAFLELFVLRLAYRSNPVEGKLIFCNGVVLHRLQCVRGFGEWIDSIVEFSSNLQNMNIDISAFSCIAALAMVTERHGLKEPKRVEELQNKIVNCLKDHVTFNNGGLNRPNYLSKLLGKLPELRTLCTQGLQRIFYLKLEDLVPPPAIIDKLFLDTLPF
Chain of Estrogen-related receptor gamma (Homo sapiens) (P62508 whole entry, looked up, the tested form may be a part): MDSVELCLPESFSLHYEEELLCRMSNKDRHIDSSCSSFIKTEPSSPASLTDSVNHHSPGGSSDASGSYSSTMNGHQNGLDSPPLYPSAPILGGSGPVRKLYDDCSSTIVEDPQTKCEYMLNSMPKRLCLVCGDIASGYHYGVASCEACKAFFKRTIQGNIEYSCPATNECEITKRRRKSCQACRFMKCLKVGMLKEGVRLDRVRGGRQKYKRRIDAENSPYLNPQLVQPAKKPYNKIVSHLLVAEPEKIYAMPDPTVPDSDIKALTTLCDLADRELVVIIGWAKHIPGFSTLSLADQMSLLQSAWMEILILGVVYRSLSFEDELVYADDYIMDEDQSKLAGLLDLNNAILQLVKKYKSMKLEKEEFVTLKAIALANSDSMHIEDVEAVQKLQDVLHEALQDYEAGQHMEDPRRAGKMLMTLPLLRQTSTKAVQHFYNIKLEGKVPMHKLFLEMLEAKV

## c1ccc(P(c2ccccc2)c2ccccc2)cc1
[1]
  AC50: 23.5 µM (active)
[2]
  AC50: 38.6 µM (active)
[3]
  outcome: inactive
[4]
  outcome: inactive
[5]
  outcome: inactive
[6]
  outcome: inactive
[7]
  outcome: inactive

## CCCCCCCCCCCC#N
[8]
  outcome: inactive
[9]
  AC50: 37.8 µM (active)
[10]
  AC50: 27.5 µM (active)
[2]
  AC50: 44.5 µM (active)
[11]
  outcome: inactive
[12]
  AC50: 36.2 µM (active)
[13]
  AC50: 20.6 µM (active)
[14]
  AC50: 32.4 µM (active)
[15]
  AC50: 32 µM (active)

## CC1(C)[C@H](C(=O)O[C@H](C#N)c2cccc(Oc3ccccc3)c2)[C@@H]1C=C(Br)Br
[16]
  outcome: inactive
[8]
  outcome: inactive
[9]
  AC50: 0.0401 µM (active)
  outcome: inactive
[10]
  AC50: 0.3 µM (active)
  outcome: inactive
[11]
  outcome: inactive
[12]
  outcome: inactive
[13]
  AC50: 0.252 µM (active)
  outcome: inactive
[14]
  outcome: inactive
[15]
  AC50: 1.67 µM (active) and 92.9 nM (active)
[3]
  outcome: inactive
[5]
  outcome: inactive
[6]
  outcome: inactive
[17]
  AC50: 50 µM (active)
  outcome: inactive
[7]
  AC50: 50 µM (active)
  outcome: inactive

## CCC(C)c1cc(C(C)(C)C)cc(-n2nc3ccccc3n2)c1O (stereo unspecified)
[16]
  outcome: inactive
[2]
  AC50: 8.72 µM (active)

## CNC(=O)Oc1cc(C)c(SC)c(C)c1
[1]
  AC50: 26.5 µM (active)
[16]
  outcome: inactive
[8]
  outcome: inactive
[9]
  outcome: inactive
[10]
  AC50: 20 µM (active)
[2]
  AC50: 30.2 µM (active)
[11]
  outcome: inactive
[12]
  outcome: inactive
[13]
  outcome: inactive
[14]
  outcome: inactive
[15]
  AC50: 11.8 µM (active)
[18]
  outcome: inactive
[19]
  outcome: inactive

## CCCCOP(=O)(O)OCCCC
[1]
  outcome: inactive

## O=P1(NCCCl)OCCCN1CCCl (stereo unspecified)
[8]
  outcome: inactive
[9]
  outcome: inactive
[10]
  outcome: inactive
[11]
  outcome: inactive
[12]
  outcome: inactive
[13]
  outcome: inactive
[14]
  outcome: inactive
[15]
  outcome: inactive

## CC(C)c1ccc(O)cc1
[20]
  outcome: inactive
[4]
  outcome: inactive
[5]
  outcome: inactive
[6]
  outcome: inactive
[17]
  outcome: inactive
[7]
  outcome: inactive

## [N-]=[N+]=CC(=O)OC[C@H](N)C(=O)O
[18]
  outcome: inactive
[19]
  outcome: inactive

## O=C(NCNC(=O)NC1C(=O)NC(=O)N1CO)NC1C(=O)NC(=O)N1CO (stereo unspecified)
[20]
  outcome: inactive
[2]
  AC50: 39.8 µM (active)
[3]
  outcome: inactive
[4]
  AC50: 78 µM (active)
[5]
  outcome: inactive
[6]
  outcome: inactive
[17]
  outcome: inactive
[7]
  outcome: inactive

## C[N+](C)=CCl
[1]
  outcome: inactive

## c1cc(OCC2CO2)ccc1Cc1ccc(OCC2CO2)cc1 (stereo unspecified)
[1]
  outcome: inactive
[16]
  outcome: inactive
[2]
  outcome: inactive
[18]
  outcome: inactive
[19]
  outcome: inactive
